Compound activity as filed in PubChem BioAssay.
HSP90 inh: HSP90 inhibitors, primary screen, cell lysate, luminescence; Heat shock protein HSP 90 (rabbit reticulocyte lysate; luciferase refolding); AID 1789, 2009; Rabbit reticulocyte lysate, luciferase refolding luminescence, 3 h; 290,000 tested, 0.91% active; inhibition, % at 5.6 µM;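 active = inhibition above the screen-wide mean plus 3 SD, computed separately per campaign, cut at about 16% in these data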;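 note: 0% = DMSO wells and 100% = 60 µM geldanamycin wells; inhibitors lower the luminescence because luciferase stays unfolded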
Peg3 promoter: Peg3 promoter-driven luciferase inhibitors, primary screen, cell-based, HeLa, luciferase luminescence; HeLa PEG-Prom luciferase reporter, overnight; inhibition, % at 20 µM; 360,000 tested, 1.7% active; AID 588405, 2011;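 active = inhibition of at least 50% at 20 µM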
LGR2 antag: inhibitors of bursicon-induced LGR2 CRE-luciferase signal, primary screen, cell-based, HEK293, CRE-luciferase reporter, bursicon stimulation. Drosophila bursicon receptor LGR2 (rickets). AID 720647, 2013. 380,000 tested, 0.35% active. bursicon-stimulated, 4 h. inhibition, % at 9.99 µM;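 active = drop in luminescence signal, shown as inhibition above about 50% in the replicate tests, limit read from the data, passing the limit was not always enough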;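 note: agonist challenge used bursicon conditioned medium at about half maximal strength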
KKLEB cytotox: cytotoxicity in KKLEB CF airway cells, primary screen, cytotoxicity control for CF NF-kB inhibitor project, cell-based, uHTS, fluorescence assay plates | KKLEB CF airway cells viability, ATPlite luminescence, overnight; stronger effect = lower value; cells stimulated with P. aeruginosa culture filtrate | activity change (cytotoxicity), % at 5 µM | 360,000 tested, 0.36% active;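 active = corrected activity change at or below -50% at 5 µM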
Mdm2 MdmX PPI: inhibitors of human Mdm2-MdmX association, primary screen, cell-based, luminescence, split luciferase, SaOS-2, uHTS | 330,000 tested, 3% active | SaOS-2 split-luciferase Mdm2/MdmX complementation | AID 485346, 2010 | Protein Mdm4 (Homo sapiens) + E3 ubiquitin-protein ligase Mdm2 (Homo sapiens), … | inhibition, % at 8 µM;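 active = inhibition of at least 50% at 8 µM in the primary screen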
Target sequence (O15151 whole entry, looked up): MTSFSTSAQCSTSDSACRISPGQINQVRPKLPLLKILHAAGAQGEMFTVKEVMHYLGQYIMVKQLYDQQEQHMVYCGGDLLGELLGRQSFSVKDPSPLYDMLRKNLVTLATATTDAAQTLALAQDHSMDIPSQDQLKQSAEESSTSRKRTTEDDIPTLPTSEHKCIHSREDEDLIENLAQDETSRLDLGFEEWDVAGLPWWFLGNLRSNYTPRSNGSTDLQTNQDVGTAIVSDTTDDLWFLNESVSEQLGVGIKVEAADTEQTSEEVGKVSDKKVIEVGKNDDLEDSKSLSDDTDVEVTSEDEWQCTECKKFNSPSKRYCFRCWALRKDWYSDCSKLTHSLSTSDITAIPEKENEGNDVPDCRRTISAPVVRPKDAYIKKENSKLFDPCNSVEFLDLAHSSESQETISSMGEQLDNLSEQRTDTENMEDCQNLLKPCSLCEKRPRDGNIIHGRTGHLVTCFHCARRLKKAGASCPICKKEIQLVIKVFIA
Target sequence (Q00987 whole entry, looked up): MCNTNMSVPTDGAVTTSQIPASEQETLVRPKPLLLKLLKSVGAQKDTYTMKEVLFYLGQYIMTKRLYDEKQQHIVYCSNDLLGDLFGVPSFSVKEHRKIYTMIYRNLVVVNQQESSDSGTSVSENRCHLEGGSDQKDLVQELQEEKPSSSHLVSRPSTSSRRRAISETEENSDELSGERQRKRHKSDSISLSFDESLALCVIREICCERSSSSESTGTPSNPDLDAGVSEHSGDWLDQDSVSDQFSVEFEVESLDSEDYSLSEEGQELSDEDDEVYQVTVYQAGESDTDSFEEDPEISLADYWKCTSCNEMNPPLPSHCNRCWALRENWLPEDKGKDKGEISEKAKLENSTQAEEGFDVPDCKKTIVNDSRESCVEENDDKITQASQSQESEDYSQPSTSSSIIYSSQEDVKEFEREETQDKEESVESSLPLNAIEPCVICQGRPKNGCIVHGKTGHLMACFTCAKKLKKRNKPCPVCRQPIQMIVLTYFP
CF NFkB block: inhibitors of PAF-induced NF-kB signaling, primary screen, cell-based, GFP fluorescence, uHTS. inhibition, % at 5 µM. 360,000 tested, 0.86% active. KKLEB NF-kB-GFP reporter, GFP fluorescence overnight;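 active = at least 50% inhibition at 5 µM, scaled per plate between neutral and stimulator controls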;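 note: PAF is a Pseudomonas aeruginosa culture filtrate used as stimulus; plate controls were PAF-stimulated DMSO wells for no effect and unstimulated DMSO wells for full effect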
Mdm2-MdmX conf: Mdm2-MdmX complex disruptors, retested hits, confirmation, luminescence, single concentration | Mdm2-MdmX binding, luminescent assay | 10,000 tested, 55% active | inhibition, % at 8 µM | AID 489028, 2010 | shares compounds with Mdm2 MdmX PPI; in the data active = inhibition above about 40%
Full FLuc ctr: full-length luciferase signal inhibition, confirmation, counter-screen for Mdm2/MdmX interaction inhibitor project, cell-based, single concentration, SaOS-2 | 6,200 tested, 77% active | SaOS-2 full-length luciferase counterscreen, luminescence | inhibition, % at 8 µM | shares compounds with Mdm2 MdmX PPI;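 active = mean inhibition at 8 µM reaching about 37%, which flags the compound as non-specific, limit read from the data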;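 note: p53-null SaOS-2 cells with luciferase driven by a doxycycline-inducible promoter; compound on cells about two nights before reading with doxycycline added after day one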
* marks the source's active call; other numbers are inactive results; / = not tested or not shown. An excerpt weighted towards active compounds, which were near 3.6% of everything screened.

SMILES	HSP90 inh	Peg3 promoter	LGR2 antag	KKLEB cytotox	Mdm2 MdmX PPI	CF NFkB block	Mdm2-MdmX conf	Full FLuc ctr
Cc1ccc(Nc2cc(C)nn2-c2nc(C)cc(C)n2)cc1	3	21	/	-14	32	16	/	/
C[C@@H]1CN([C@H](C)CO)C(=O)c2cc(C#CC3CC3)cnc2O[C@H]1CN(C)C(=O)c1ccccc1	/	/	0	/	/	/	/	/
C/C=C/c1ccc2c(c1)O[C@@H](CN(C)C(=O)c1cnccn1)[C@H](C)CN([C@@H](C)CO)S2(=O)=O	/	/	-1	/	/	/	/	/
CN1C(=O)c2cccc3c(S(=O)(=O)Nc4ccccc4F)ccc1c23	1	8	11	-22	51*	-40	19	/
COCC(=O)Nc1ccc2c(c1)OC[C@@H](C)N(Cc1cncnc1)C[C@H](C)[C@@H](OC)CN(C)C2=O	/	/	7	/	/	/	/	/
CCN1C(=O)c2cccc3c(S(=O)(=O)Nc4ccccn4)ccc1c23	-3	-21	/	1	75*	-172	46*	68*
O=C(OCn1ncc(Cl)c(Cl)c1=O)c1ccc(F)cc1	-4	/	/	/	93*	/	100*	50*
CC(C)(C)c1cc(NC(=O)CCl)n(-c2ccccc2)n1	1	-3	3	6	79*	-19	58*	24
O=c1[nH]c(C2CCN(S(=O)(=O)c3ccc4c(c3)OCCO4)CC2)nc2c1nnn2Cc1cccc(F)c1	9	22	3	6	32	9	/	/
CCc1nc(SCC(=O)N2c3ccccc3CC2C)c2c(C)c(C)sc2n1 (stereo not drawn)	0	6	30	7	98*	-9	93*	53*
O=C(c1cc(-c2ccccc2)nc2ccccc12)N1CCCC1	-2	3	-7	-7	-24	27	/	/
CCN(C[C@H]1N[C@@](CC)(C(=O)OC)[C@H]2C(=O)N(Cc3ccccc3)C(=O)[C@@H]12)C(=O)c1ccc(C(C)(C)C)cc1	/	62*	4	-58*	75*	85*	68*	55*
CCOc1ccc(CCN2C(=O)C(=O)N([C@H](CCCN(C)Cc3ccccc3)CNCc3ccccc3)C[C@@H]2C(C)C)cc1	/	/	/	/	66*	/	56*	58*
CC(C)c1ccc(NC(=O)[C@H](Cc2c[nH]c3ccccc23)NC(=O)[C@@H]2Cc3ccccc3CN2)cc1	13	-41	28	-1	96*	18	79*	23
O=C(/C=C/c1c(F)cccc1Cl)NCc1ccco1	-1	-169	-38	0	-1	-29	/	/
O=C(CCN1C(=O)/C(=C/c2ccccc2Cl)SC1=S)N1CCCC1	0	73*	29	-4	62*	53*	24	/
CCCC#Cc1ccc([C@H]2[C@@H](CO)N3C(=O)CN(S(=O)(=O)Cc4ccccc4)C[C@@H]23)cc1	/	/	8	/	/	/	/	/
O=C(N/N=C/c1ccc(Cl)cc1Cl)C1CCN(c2ncc(C(F)(F)F)cc2Cl)CC1	4	/	/	/	/	/	/	/
C[C@H](CO)N1C[C@H](C)[C@@H](CN(C)CC2CCCCC2)Oc2ccc(NC(=O)Nc3ccccc3)cc2C1=O	/	/	21	/	/	/	/	/
CNC(=O)C[C@@H]1CC[C@@H]2[C@H](COC[C@@H](O)CN2Cc2ccc(Cl)c(Cl)c2)O1	/	/	-3	/	/	/	/	/
CN1CCC(N(C)S(=O)(=O)c2ccc(NC(=O)c3ccc(S(=O)(=O)N(C)C)cc3)cc2)CC1	/	-7	-1	5	-9	-22	/	/
O=C(C[C@@H]1CC[C@H]2NC[C@H](O)COC[C@@H]2O1)Nc1nccs1	/	/	27	/	/	/	/	/
COc1ccc(C)cc1Nc1nc(C)nc2sc(C)cc12	-3	37	6	-5	21	-1	/	/
COc1ccc(NC(=O)N[C@@H]2CC[C@@H](CCNC(=O)CCN3CCCCC3)O[C@H]2CO)cc1	/	/	-3	/	/	/	/	/
N/C(=N\OC(=O)c1cccc(Cn2cc(C(F)(F)F)ccc2=O)c1)c1ccccc1	2	-6	19	-5	68*	-4	24	/
SMILES	HSP90 inh	Peg3 promoter	LGR2 antag	KKLEB cytotox	Mdm2 MdmX PPI	CF NFkB block	Mdm2-MdmX conf	Full FLuc ctr
Cc1ccc(S(=O)(=O)N(C)C[C@H]2Oc3c(NC(=O)Nc4cccc5ccccc45)cccc3C(=O)N([C@@H](C)CO)C[C@@H]2C)cc1	/	19	6	-14	60*	-19	37	47*
CCOc1cc(N(CC)CC)ccc1/C=C(/C#N)c1nc2ccccc2[nH]1	18*	-136	/	4	51*	-34	47*	92*
CN(C)c1ccc(C=Nc2cnn(C)c2C(N)=O)cc1	-3	-101	/	-3	52*	6	-1	/
C=CCc1cccc(C2Nc3ccccc3C(=O)N2O)c1O (stereo not drawn)	6	-128	/	-1	72*	-6	5	/
Cc1cccc(NC(=O)CSc2nc3ccccc3nc2N2CCCCC2)c1	-2	15	2	6	96*	17	44*	102*
N#C/C(=C(/O)c1ccc([N+](=O)[O-])s1)c1nc2ccccc2[nH]1	4	-12	22	1	89*	29	83*	68*
Cc1ccc(-n2cc(C(=O)c3ccc(N4CCN(C)CC4)cc3)nn2)cc1Cl	-3	3	9	7	98*	16	4	/
Cc1cc(NC(=O)CCCSc2nc(-c3ccco3)cc(C(F)(F)F)n2)n(-c2ccccc2)n1	4	10	/	-2	10	18	/	/
COc1ccc(NC(=O)N2CCCC2C(=O)NCc2ccc(F)cc2)cc1 (stereo not drawn)	2	0	/	-3	10	7	/	/
CC1CN(c2nc(-c3ccc(Br)cc3)nnc2-c2ccccc2)CC(C)N1 (stereo not drawn)	-1	62*	/	-10	81*	14	54*	52*
